This test is described as follows: Confirmatory redox qHTS assay for identification of artifact compounds.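 Also: 0% = DMSO and 100% = DA3003 at 10 µM.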 Put shortly: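 Amplex Red (25 uM final) and HRP (250 mU/mL final) in HBSS, compound 15 min, then 250 uM DTT final 30 min, room temperature, dark; fluorescence 525/598 nm, normalized to DMSO and 10 uM DA3003, Hill fitted.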
In general terms: In qHTS, concentration-response curves come from the screen itself.

Records with an inconclusive call do not appear. Unmarked numbers belong to inactive results. The source made the active and inactive calls. Calls follow the shape of the dose curve; as a rule, active = well fitted curve in the direction sought with a large enough effect; inconclusive = small, poorly fitted or top-dose-only effect, or effect the other way, or another doubt; inactive = no such curve, though single readings can be large or run the other way.

Consider `COc1ccc(NC(=O)CSc2nc(-c3ccccc3)nc3c2Cc2c(CO)cnc(C)c2O3)cc1Cl`, for which the call was inactive.

For `FC(F)(F)c1ccccc1-c1nc(NCC23CC4CC(CC(C4)C2)C3)c2ccccc2n1`, the result was inactive.

On to `Cc1ccc(C)c(NC(=O)CN2CCCN(Cc3cccc(Cl)c3)S2(=O)=O)c1`, for which the result was inactive.

For the molecule `CC(C)Oc1ccc(CNC(=O)Cc2ccc(NC(=O)N3CCSc4ncccc43)cc2)cc1`, the outcome was inactive.

Regarding `Cc1cc(C)c(S(=O)(=O)NCC(c2ccco2)S(=O)(=O)c2cccs2)c(C)c1` (stereo not given), the result was inactive.

Consider `O=c1c2ccccc2sn1-c1cc(S(=O)(=O)N2CCOCC2)ccc1N1CCCCC1`, for which the outcome was inactive.

Turning to `CCOc1ccc(C(=O)N2CCC(c3nc(-c4ccc(S(=O)(=O)N5CCCC5)cc4)no3)CC2)cc1`, the molecule was classed as inactive.

Turning to `COc1ccc(Cn2c(C(=O)O)c(CNC3CCCC3)c3ccc(C)cc32)cc1`, the call was inactive.

As to `Cn1cc(CN(C(=O)Nc2ccc(Cl)c(Cl)c2)C2CCCCC2)c2ccccc21`, the result was inactive.

In the case of `Cc1ccc(OCCn2c(CCNC(=O)OC(C)(C)C)nc3ccccc32)cc1`, the molecule was called inactive.

Regarding `COc1ccc(C(=O)Nc2ccc(-n3nncc3-c3ccccc3)cc2)cc1OC`, the molecule was called inactive.

For `C=C[C@@]1(C)C[C@H](OC(=O)CSC(C)(C)CNC(=O)[C@@H](N)C(C)C)[C@@]2(C)C(C)CC[C@@]3(CCC(=O)[C@@H]32)[C@H](C)[C@H]1O` (stereo not given in full), the result was inactive.

Consider `CCc1ccc(CN2C(=O)c3ccccc3C2C(=O)NCCc2ccc(OC)c(OC)c2)cc1` (stereo not given), for which the call was inactive.

With `CC(N)(C(=O)O)c1ccc(S(=O)(=O)O)cc1` (stereo not given), the molecule was called inactive.

As for `O=C(COc1ccc(Cl)cc1)Nc1ccc2nc(SCC(=O)N3CCCC3)sc2c1`, the call was inactive.

In the case of `Cc1ccc(NS(=O)(=O)c2ccc3c(c2)CCN(C(=O)C(F)(F)F)C3)cc1C`, the molecule was classed as inactive.

Regarding `COc1ccccc1NC(=O)CSc1nnc(NC(=O)NC2CCCCC2)s1`, the outcome was inactive.

Regarding `CC(=NCc1ccccc1)c1ccccc1O`, the outcome was inactive.

As for `OC[C@H]1O[C@@H]2O[C@H]3[C@H](O)[C@@H](O)[C@@H](O[C@H]4[C@H](O)[C@@H](O)[C@@H](O[C@H]5[C@H](O)[C@@H](O)[C@@H](O[C@H]6[C@H](O)[C@@H](O)[C@@H](O[C@H]7[C@H](O)[C@@H](O)[C@@H](O[C@H]1[C@H](O)[C@H]2O)O[C@@H]7CO)O[C@@H]6CO)O[C@@H]5CO)O[C@@H]4CO)O[C@@H]3CO`, the outcome was inactive.

In the case of `CC1(C)CC(=O)c2cc(C(=O)NCCc3ccccc3)c(=O)[nH]c2C1`, the molecule was called inactive.

With `CCCCCC(O)/C=C/C=C\CCCCCCCC(=O)O` (stereo not given), the redox activity vs DA3003 is -1.07% [at 0.303 µM].

As to `O=C(CCC(=O)N1CCSc2ccccc21)Nc1ccc(Cl)cc1`, the molecule was classed as inactive.

On to `COc1cc2c(NC3CCN(C(C)C)CC3)nc(N3CCCN(c4ccccc4)CC3)nc2cc1OCCCN1CCCCC1`, for which the outcome was inactive.

On to `COc1cc2c(NC3CCN(C)CC3)nc(N3CCN(C)CC3)nc2cc1OCCOCCN(C)C`, for which the molecule was classed as inactive.

With `O=C(Nc1onc2c1CCCC2)c1ccc(Cl)cc1`, the result was inactive.

Regarding `CC1=C(/C=C/C(C)=C/C=C/C(C)=C\C(=O)O)C(C)(C)CCC1`, the molecule was classed as inactive.

Consider `COc1ccc(N2CCN(Cc3cc(=O)oc4ccc(OC)cc34)CC2)cc1`, for which the call was inactive.

Consider `CCOC(=O)C(=O)NCC(c1cccnc1)N1CCN(c2ccccc2)CC1` (stereo not given), for which the molecule was classed as inactive.

As for `CN1C(CC(=O)c2ccccc2)CCCC1CC(O)c1ccccc1` (stereo not given), the result was inactive.

As to `CCOC(=O)C1CCN(C(c2ccc(OCC)cc2)c2c(O)cc(C)n(CCOC)c2=O)CC1` (stereo not given), the molecule was classed as inactive.

`Cc1ccc(-n2ncc(C(=O)N3CCN(c4ccccn4)CC3)c2C2CCN(C(=O)OC(C)(C)C)CC2)cc1C`: the result was inactive.

On to `Cc1ccc(CNC(=O)c2c(-c3ccccc3Cl)noc2C)o1`, for which the call was inactive.

Regarding `COc1cc(O)c(C(CC(=O)N2CCCCC2)c2ccc(C)cc2)c(OC)c1` (stereo not given), the outcome was inactive.

In the case of `O=C(Nc1ccc(C(F)(F)F)cc1)C1(c2cccs2)CCOCC1`, the result was inactive.

For `O=C(Nc1ccc(Cl)cc1)N1CCC(c2ccccc2)C1` (stereo not given), the molecule was classed as inactive.

`COc1cc2c(NC3CCN(C)CC3)nc(N3CCCN(C)CC3)nc2cc1OCCCCC(N)=O`: the result was inactive.

With `CC[C@H](C)CCCCC(=O)N[C@@H](CCN)C(=O)N[C@H](C(=O)N[C@@H](CCN)C(=O)N[C@H]1CCNC(=O)[C@@H]([C@H](C)O)NC(=O)[C@H](CCN)NC(=O)[C@H](CCN)NC(=O)[C@H](CC(C)C)NC(=O)[C@@H](CC(C)C)NC(=O)[C@H](CCN)NC1=O)[C@@H](C)O`, the molecule was called inactive.

With `O=C(Nc1cc2c(cc1C(=O)c1ccccc1Cl)OCCO2)c1ccc(Br)cc1`, the call was inactive.

As for `COc1ccc(CCNC(=O)c2cc(=O)[nH]c3ccc(S(=O)(=O)N4CCCCC4)cc23)cc1OC`, the result was inactive.

Consider `COc1ccccc1Cn1c(CNS(=O)(=O)c2ccc3c(c2)CCCC3)nc2cccnc21`, for which the molecule was called inactive.
